Measured values taken from PubChem BioAssay AID588674 (Broad Institute, 2011).
Out of some 360,000 compounds screened, about 1,800 (0.5%) were called active. The full list was thinned out, with actives kept by preference. A number with no mark means an inactive call.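 The calls were made as follows: active = mean inhibition of at least 75% with every replicate also reaching 75%; inconclusive = mean inhibition at least 75% but some replicate below; inactive = mean inhibition below 75%.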

Assay: reduction of Shn3 3'UTR firefly luciferase signal, primary screen, Schnurri-3 inhibitor project, cell-based, Clone20 osteoblasts, set 2 (AID 588674);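 also: 0% = median of neutral control wells and 100% = pilot-screen positive control compound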
Conditions: Clone20 osteoblast Shn3 3'UTR firefly luciferase, 24 h; at 12.5 µM; active compounds read high

SMILES	inhibition
CC(=O)OC1C2(CC3N4C(=O)C5(CO)SSC4(CC31O)C(=O)N5C)OC(C)C(C)(C)C2=O (stereo not given)	98.1% (active)
C[C@]12CCC3C(CC[C@H]4[C@H](O)[C@H](O)CC[C@]34C)C1CCC2=O (stereo not given in full)	-16.7%
CCC(C)(O)C(=O)OC1C(=O)OC2CC3C(C)=CC(=O)C(O)C3(C)C3C4(O)OCC23C1C(C)C4O (stereo not given)	91.5% (active)
Cc1ccc(C2CN(C)CC2C(=O)c2ccc(F)cc2)cc1 (stereo not given)	6.66%
O=C1C2CCN(CC2)C1(CO)CO	-25.5%
CN1C2C=C(N(C(=O)c3ccc(Cl)cc3)c3ccccc3)CC1CC2 (stereo not given)	-7.65%
CCCCCCCCCCCCn1ccc(=N)cc1	90.6% (active)
CCC(=O)c1ccc(OCC(=O)N2CCN(CC(=O)Nc3ccc(C)cc3)CC2)cc1	19.6%
Nc1ccc(C(=O)N/N=C2/CN3CCC2CC3)cc1	-22.5%
Cc1ccc(S(=O)(=O)N(C)c2ccc(C(=O)NCC3(N(C)C)CCCCC3)cc2)cc1	-2.63%
Cc1ccc(N2C(=O)NC(=O)C(CCc3ccncc3)(Cc3cccc(Cl)c3Cl)C2=O)cc1 (stereo not given)	-0.01%
CCN1C(=O)C(=Cc2c(C)n(CC(=O)NCC3CCCO3)c3ccccc23)C(=O)N(CC)C1=S (stereo not given)	1.7%
O=C1NC(=O)C(CCc2ccccn2)(Cc2cccc(Cl)c2Cl)C(=O)N1c1ccc(Br)cc1 (stereo not given)	13.7%
O=C(c1ccccc1)C(O)(CN1CCCCC1)c1ccccc1 (stereo not given)	5.93%
Clc1ccc2nc3c(c(-c4ccccc4)c2c1)CNCC3	14.4%
